Measured values from PubChem BioAssay AID1159580 (chemical genetic matrix, 2015).
“And” between values parts separate entries of the source, which are not always exact repeats. Equal values may be shown once. Out of some 5,500 compounds screened, about 2,000 (36%) were called active. About 18% were inconclusive and are not listed. No stated cut-off is given here; in the data, active means normalized growth mostly below about 0.91 (no sharp cut-off); inconclusive means no clear call, values can overlap the other calls; inactive means mostly above about 0.92. The list shows a part of the results.

Assay: chemical genetic growth profiling, strain panel (AID 1159580);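 further: tested at 20 µM; growth read once vehicle control cultures reached saturation at 30 °C; 1 = growth at the plate median or of vehicle wells; lower values mean less growth of the strain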
Conditions: S. cerevisiae deletion strains, growth OD

Measured: normalized growth

c1coc(CNc2ncnc3nc[nH]c23)c1
inactive: locus YAL013W, strain DEP1, hits give low values 0.998 | locus YAL021C, strain ccr4, hits give low values 0.995 | locus YAL026C, strain drs2, hits give low values 0.997 | locus YAL030W, strain snc1, hits give low values 1 | locus YBL061C, strain skt5, hits give low values 0.997 | locus YBR009C, strain hhf1, hits give low values 0.988 | locus YBR021W, strain FUR4, hits give low values 1.02 | locus YBR023C, strain chs3, hits give low values 0.996 | locus YBR171W, strain sec66, hits give low values 0.994 | locus YBR229C, strain ROT2, hits give low values 1.01 | locus YBR231C, strain swc5, hits give low values 1 | locus YBR279W, strain paf1, hits give low values 1 | locus YCL011C, strain gbp2, hits give low values 1 | locus YCL016C, strain dcc1, hits give low values 1 | locus YCL029C, strain bik1, hits give low values 0.991 | locus YCL061C, strain MRC1, hits give low values 1.01 | locus YCL069W, strain vba3, hits give low values 0.999 | locus YCR088W, strain abp1, hits give low values 0.991 | locus YDL005C, strain med2, hits give low values 0.995 | locus YDL035C, strain GPR1, hits give low values 1.01 | locus YDL040C, strain nat1, hits give low values 0.996 | locus YDL074C, strain BRE1, hits give low values 0.997 | locus YDL101C, strain DUN1, hits give low values 0.995 | locus YDL134C, strain PPH21, hits give low values 1.01 | locus YDL185W, strain tfp1, hits give low values 0.964 | locus YDL192W, strain arf1, hits give low values 0.99 | locus YDR001C, strain nth1, hits give low values 0.993 | locus YDR069C, strain doa4, hits give low values 1 | locus YDR101C, strain arx1, hits give low values 0.996 | locus YDR137W, strain rgp1, hits give low values 0.964 | locus YDR150W, strain NUM1, hits give low values 0.992 | locus YDR159W, strain sac3, hits give low values 0.974 | locus YDR162C, strain NBP2, hits give low values 0.992 | locus YDR195W, strain ref2 0.974 | locus YDR297W, strain sur2, hits give low values 0.997 | locus YDR318W, strain mcm21, hits give low values 0.995 | locus YDR334W, strain swr1, hits give low values 1.01 | locus YDR335W, strain msn5, hits give low values 1.01 | locus YDR388W, hits give low values 1 | locus YDR392W, strain spt3, hits give low values 0.991 | locus YDR502C, strain sam2, hits give low values 1.01 | locus YEL003W, strain gim4, hits give low values 1 | locus YEL037C, strain rad23, hits give low values 0.998 | locus YEL061C, strain CIN8 (second series), hits give low values 0.997 | locus YEL061C, strain CIN8, hits give low values 0.995 | locus YER015W, strain faa2, hits give low values 1 | locus YER016W, strain bim1, hits give low values 0.99 | locus YER110C, hits give low values 0.999 | locus YER111C, strain swi4, hits give low values 0.986 | locus YER155C, strain BEM2 (second series), hits give low values 0.97 | locus YER155C, strain BEM2, hits give low values 0.999 | locus YER167W, strain BCK2, hits give low values 1 | locus YFR010W, strain ubp6, hits give low values 1 | locus YGL078C, strain dbp3, hits give low values 0.992 | locus YGL086W, strain mad1, hits give low values 1 | locus YGL167C, strain pmr1, hits give low values 1 | locus YGL173C, strain kem1, hits give low values 0.993 | locus YGL227W, strain vid30, hits give low values 0.993 | locus YGL240W, strain doc1, hits give low values 0.996 | locus YGL248W, strain PDE1, hits give low values 1.02 | locus YGL253W, strain hxk2, hits give low values 0.995 | locus YGR078C, strain PAC10, hits give low values 0.994 | locus YGR135W, strain pre9, hits give low values 0.997 | locus YGR229C, strain SMI1, hits give low values 1 | locus YGR252W, strain gcn5, hits give low values 1.19 | locus YHR013C, strain ard1, hits give low values 0.983 | locus YHR027C, strain rpn1, hits give low values 1 | locus YHR030C, strain SLT2, hits give low values 0.998 and 0.973 | locus YHR079C, strain IRE1 (second series), hits give low values 0.996 | locus YHR079C, strain IRE1, hits give low values 0.964 | locus YHR094C, strain hxt1, hits give low values 0.957 | locus YHR129C, strain ARP1, hits give low values 0.999 | locus YHR142W, strain chs7, hits give low values 0.992 | locus YHR200W, strain rpn10, hits give low values 0.986 | locus YIL066C, strain RNR3, hits give low values 1.01 | locus YIL073C, strain SPO22, hits give low values 0.978 | locus YIL125W, strain kgd1, hits give low values 0.988 | locus YIR030C, strain dcg1, hits give low values 0.998 | locus YJL092W, strain hpr5, hits give low values 0.995 | locus YJL095W, strain BCK1 (second series), hits give low values 0.994 | locus YJL095W, strain BCK1, hits give low values 0.985 and 0.986 | locus YJL115W, strain asf1, hits give low values 1 | locus YJL129C, strain trk1, hits give low values 1.02 | locus YJL134W, strain LCB3, hits give low values 0.997 | locus YJL154C, strain vps35, hits give low values 0.997 | locus YJL164C, strain tpk1, hits give low values 0.997 | locus YJL166W, strain qcr8, hits give low values 1 | locus YJL168C, strain set2, hits give low values 0.996 | locus YJL187C, strain SWE1 (second series), hits give low values 0.992 | locus YJR043C, strain POL32, hits give low values 0.985 | locus YJR066W, strain TOR1, hits give low values 0.912
